# Measurements from paper PMC7862700, “An all-to-all approach to the identification of sequence-specific readers for epigenetic DNA modifications on cytosine”.
# Experiments:
# Assay in all cases: DAPPL (digital affinity profiling via proximity ligation, sequencing); 10 mM Tris-HCl pH 7.5, 50 mM NaCl, 1 mM DTT, 4% glycerol, room temperature, 30 min; GST-TFs on glutathione beads, 16-mer random dsDNA library, 0.1% formaldehyde crosslink after washing; high values mean tight binding
# FEV = molecular target: T1, FEV (Homo sapiens, UniProt Q99581 1-238); details: protein: recombinant; tags: N-terminal GST; dsDNA, one strand shown
# T1 sequence: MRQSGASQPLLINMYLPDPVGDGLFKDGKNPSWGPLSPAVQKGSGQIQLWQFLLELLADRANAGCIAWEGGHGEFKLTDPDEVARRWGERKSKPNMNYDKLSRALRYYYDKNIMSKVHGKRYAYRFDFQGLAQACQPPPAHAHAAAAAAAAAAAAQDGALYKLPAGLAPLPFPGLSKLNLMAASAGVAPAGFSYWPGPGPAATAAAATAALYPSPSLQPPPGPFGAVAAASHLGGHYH
# In short: (§1)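 Sequencing on an Illumina NextSeq500 followed washing, crosslinking with 0.1% formaldehyde, proximity ligation (BsaI/T4 ligase, 1 h, 37 °C) and PCR amplification of pools that had been incubated for 30 min at room temperature with 200 nmole of a random double-stranded 16-mer DNA library in Tris/NaCl/DTT/glycerol buffer. Each pool held DNA-barcoded human transcription factors, expressed in yeast as GST fusions and captured on glutathione beads, plus a tag-only sample. Binding signal is a hexamer's read frequency for a factor divided by its frequency in the tag-only sample.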
# ETV5 = ETV5 (Homo sapiens, UniProt P41161 1-510); details: protein: recombinant; tags: N-terminal GST; dsDNA, one strand shown
# In short: as §1
# HSF1 = HSF1 (Homo sapiens, UniProt Q00613 1-529); details: protein: recombinant; tags: N-terminal GST; chain copies: 3; dsDNA, one strand shown
# In short: as §1
# SPIC = molecular target: T2, SPIC (Homo sapiens, UniProt Q8N5J4 1-248); details: protein: recombinant; tags: N-terminal GST; dsDNA, one strand shown
# T2 sequence: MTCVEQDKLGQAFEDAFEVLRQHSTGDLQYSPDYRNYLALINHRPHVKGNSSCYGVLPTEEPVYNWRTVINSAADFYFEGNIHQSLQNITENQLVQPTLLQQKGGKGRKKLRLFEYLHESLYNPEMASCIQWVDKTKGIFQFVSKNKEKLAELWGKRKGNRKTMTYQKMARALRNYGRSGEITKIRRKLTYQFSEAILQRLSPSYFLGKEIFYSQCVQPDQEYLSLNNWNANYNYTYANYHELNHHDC
# In short: as §1
# ELF4 = ELF4 (Homo sapiens, UniProt Q99607 1-663); details: protein: recombinant; tags: N-terminal GST; dsDNA, one strand shown
# In short: as §1
# ELK4 = molecular target: T3, ELK4 (Homo sapiens, UniProt P28324-2 1-405); details: protein: recombinant; tags: N-terminal GST; dsDNA, one strand shown
# T3 sequence: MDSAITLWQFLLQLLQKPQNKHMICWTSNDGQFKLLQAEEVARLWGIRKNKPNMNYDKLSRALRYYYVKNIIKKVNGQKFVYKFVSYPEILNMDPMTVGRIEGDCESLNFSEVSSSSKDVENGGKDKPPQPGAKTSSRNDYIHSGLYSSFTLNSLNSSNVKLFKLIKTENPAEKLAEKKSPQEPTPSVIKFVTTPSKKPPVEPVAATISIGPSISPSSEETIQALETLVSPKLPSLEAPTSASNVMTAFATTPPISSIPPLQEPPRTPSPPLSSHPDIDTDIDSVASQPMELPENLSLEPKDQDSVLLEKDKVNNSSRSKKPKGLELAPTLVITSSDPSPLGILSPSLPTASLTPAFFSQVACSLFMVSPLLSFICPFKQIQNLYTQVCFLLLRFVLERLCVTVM
# In short: as §1
# ETV2 = molecular target: T4, ETV2 (Homo sapiens, UniProt O00321 1-342); details: protein: recombinant; tags: N-terminal GST; dsDNA, one strand shown
# T4 sequence: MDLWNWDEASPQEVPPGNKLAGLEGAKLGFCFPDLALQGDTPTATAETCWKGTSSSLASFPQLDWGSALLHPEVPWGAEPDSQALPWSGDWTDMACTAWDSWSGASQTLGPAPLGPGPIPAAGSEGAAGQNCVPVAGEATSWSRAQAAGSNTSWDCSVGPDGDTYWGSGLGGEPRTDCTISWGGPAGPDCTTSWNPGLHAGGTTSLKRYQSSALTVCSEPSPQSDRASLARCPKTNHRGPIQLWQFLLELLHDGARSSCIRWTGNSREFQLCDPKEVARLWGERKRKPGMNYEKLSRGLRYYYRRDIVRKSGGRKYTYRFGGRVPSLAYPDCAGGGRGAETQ
# In short: as §1
# ELF3 = molecular target: T5, ELF3 (Homo sapiens, UniProt P78545 1-371); details: protein: recombinant; tags: N-terminal GST; dsDNA, one strand shown
# T5 sequence: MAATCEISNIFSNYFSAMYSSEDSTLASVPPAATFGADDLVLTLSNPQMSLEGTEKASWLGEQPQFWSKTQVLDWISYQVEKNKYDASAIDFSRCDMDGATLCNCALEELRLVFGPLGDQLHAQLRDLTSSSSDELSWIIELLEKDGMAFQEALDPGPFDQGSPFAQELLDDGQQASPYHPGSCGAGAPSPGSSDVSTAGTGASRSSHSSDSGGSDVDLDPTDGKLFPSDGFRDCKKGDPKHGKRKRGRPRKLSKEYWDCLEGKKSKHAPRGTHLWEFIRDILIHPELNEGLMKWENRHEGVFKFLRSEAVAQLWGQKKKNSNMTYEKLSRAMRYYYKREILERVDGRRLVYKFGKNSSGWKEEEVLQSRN
# In short: as §1
# CRX = CRX (Homo sapiens, UniProt O43186 1-299); details: protein: recombinant; tags: N-terminal GST; dsDNA, one strand shown
# In short: as §1
# ETV1 = ETV1 (Homo sapiens, UniProt P50549 1-477); details: protein: recombinant; tags: N-terminal GST; dsDNA, one strand shown
# In short: as §1
# ERF = molecular target: T6, ERF (Homo sapiens, UniProt P50548 1-548); details: protein: recombinant; tags: N-terminal GST; dsDNA, one strand shown
# T6 sequence: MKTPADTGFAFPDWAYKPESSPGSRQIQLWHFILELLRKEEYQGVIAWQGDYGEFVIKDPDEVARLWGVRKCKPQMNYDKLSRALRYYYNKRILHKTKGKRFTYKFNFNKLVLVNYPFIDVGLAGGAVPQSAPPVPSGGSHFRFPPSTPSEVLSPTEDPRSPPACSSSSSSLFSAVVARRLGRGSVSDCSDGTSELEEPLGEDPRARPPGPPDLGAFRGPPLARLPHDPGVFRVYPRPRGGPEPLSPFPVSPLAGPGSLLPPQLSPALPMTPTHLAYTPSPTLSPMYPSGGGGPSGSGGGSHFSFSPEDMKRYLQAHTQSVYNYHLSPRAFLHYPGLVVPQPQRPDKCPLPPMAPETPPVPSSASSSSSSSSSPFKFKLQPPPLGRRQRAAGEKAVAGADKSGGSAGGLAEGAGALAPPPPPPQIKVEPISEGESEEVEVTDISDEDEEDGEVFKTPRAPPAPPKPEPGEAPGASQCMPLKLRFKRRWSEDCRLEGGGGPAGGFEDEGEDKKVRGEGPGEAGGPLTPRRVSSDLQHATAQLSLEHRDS
# In short: as §1
# ETV3L = molecular target: T7, ETV3L (Homo sapiens, UniProt Q6ZN32 1-361); details: protein: recombinant; tags: N-terminal GST; dsDNA, one strand shown
# T7 sequence: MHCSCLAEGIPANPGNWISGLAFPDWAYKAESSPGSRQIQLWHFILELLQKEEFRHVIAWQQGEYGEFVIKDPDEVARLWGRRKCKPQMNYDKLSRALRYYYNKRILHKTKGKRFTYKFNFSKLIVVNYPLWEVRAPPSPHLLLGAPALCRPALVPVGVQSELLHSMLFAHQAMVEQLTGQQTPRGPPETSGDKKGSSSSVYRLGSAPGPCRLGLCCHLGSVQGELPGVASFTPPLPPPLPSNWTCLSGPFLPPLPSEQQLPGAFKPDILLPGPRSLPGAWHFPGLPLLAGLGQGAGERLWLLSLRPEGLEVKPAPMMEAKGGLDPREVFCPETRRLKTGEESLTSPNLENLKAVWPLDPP
# In short: as §1
# ETS2 = molecular target: T8, ETS2 (Homo sapiens, UniProt P15036 1-469); details: protein: recombinant; tags: N-terminal GST; dsDNA, one strand shown
# T8 sequence: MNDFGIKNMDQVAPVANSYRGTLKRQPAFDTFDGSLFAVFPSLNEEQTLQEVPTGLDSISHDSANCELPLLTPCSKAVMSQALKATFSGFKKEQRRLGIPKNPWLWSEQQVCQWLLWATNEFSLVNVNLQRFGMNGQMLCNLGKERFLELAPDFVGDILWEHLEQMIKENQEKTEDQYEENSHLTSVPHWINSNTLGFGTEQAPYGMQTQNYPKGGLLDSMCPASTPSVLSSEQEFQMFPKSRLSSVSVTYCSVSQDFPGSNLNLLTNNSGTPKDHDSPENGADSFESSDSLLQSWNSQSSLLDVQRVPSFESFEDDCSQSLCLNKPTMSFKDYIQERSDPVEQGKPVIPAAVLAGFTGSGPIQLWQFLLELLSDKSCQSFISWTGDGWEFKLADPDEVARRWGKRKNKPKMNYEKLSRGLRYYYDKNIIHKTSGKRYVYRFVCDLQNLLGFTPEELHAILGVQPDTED
# In short: as §1
# SPDEF = molecular target: T9, SPDEF (Homo sapiens, UniProt O95238 1-335); details: protein: recombinant; tags: N-terminal GST; dsDNA, one strand shown
# T9 sequence: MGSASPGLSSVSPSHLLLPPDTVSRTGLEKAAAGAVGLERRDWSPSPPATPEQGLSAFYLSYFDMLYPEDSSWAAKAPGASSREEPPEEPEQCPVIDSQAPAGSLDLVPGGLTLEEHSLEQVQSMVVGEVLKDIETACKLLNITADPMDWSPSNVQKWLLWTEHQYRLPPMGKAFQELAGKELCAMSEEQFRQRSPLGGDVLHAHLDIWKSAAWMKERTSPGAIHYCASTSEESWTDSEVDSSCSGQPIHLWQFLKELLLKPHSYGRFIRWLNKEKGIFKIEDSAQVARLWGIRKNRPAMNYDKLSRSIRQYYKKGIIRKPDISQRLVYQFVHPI
# In short: as §1
# ETV7 = molecular target: T10, ETV7 (Homo sapiens, UniProt Q9Y603 1-341); details: protein: recombinant; tags: N-terminal GST; dsDNA, one strand shown
# T10 sequence: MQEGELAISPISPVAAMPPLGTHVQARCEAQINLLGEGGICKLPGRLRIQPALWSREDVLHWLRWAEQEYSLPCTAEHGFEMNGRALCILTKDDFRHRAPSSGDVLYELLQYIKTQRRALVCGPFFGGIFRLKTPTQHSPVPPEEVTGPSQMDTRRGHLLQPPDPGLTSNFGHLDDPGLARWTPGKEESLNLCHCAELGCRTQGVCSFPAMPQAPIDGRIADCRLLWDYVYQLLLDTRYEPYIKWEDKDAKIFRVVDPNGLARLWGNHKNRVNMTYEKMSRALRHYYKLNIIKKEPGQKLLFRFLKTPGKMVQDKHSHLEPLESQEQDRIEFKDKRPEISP
# In short: as §1
# ELF5 = molecular target: T11, ELF5 (Homo sapiens, UniProt Q9UKW6-2 1-255); details: protein: recombinant; tags: N-terminal GST; dsDNA, one strand shown
# T11 sequence: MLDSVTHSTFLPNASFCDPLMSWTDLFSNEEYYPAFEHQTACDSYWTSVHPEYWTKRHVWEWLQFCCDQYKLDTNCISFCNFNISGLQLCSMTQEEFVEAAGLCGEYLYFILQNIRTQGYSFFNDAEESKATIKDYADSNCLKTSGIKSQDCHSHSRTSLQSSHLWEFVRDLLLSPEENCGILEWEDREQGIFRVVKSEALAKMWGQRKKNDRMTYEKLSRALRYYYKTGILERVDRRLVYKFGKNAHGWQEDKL
# In short: as §1
# ETV3 = molecular target: T12, ETV3 (Homo sapiens, UniProt P41162-2 1-143); details: protein: recombinant; tags: N-terminal GST; dsDNA, one strand shown
# T12 sequence: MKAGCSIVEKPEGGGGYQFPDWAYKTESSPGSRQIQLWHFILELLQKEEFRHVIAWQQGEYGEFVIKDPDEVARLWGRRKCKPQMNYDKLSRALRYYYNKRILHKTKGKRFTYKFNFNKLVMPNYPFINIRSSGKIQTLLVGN
# In short: as §1
# ETV6 = ETV6 (Homo sapiens, UniProt P41212 1-452); details: protein: recombinant; tags: N-terminal GST; dsDNA, one strand shown
# In short: as §1
# HSF1, sequence (Q00613 whole entry): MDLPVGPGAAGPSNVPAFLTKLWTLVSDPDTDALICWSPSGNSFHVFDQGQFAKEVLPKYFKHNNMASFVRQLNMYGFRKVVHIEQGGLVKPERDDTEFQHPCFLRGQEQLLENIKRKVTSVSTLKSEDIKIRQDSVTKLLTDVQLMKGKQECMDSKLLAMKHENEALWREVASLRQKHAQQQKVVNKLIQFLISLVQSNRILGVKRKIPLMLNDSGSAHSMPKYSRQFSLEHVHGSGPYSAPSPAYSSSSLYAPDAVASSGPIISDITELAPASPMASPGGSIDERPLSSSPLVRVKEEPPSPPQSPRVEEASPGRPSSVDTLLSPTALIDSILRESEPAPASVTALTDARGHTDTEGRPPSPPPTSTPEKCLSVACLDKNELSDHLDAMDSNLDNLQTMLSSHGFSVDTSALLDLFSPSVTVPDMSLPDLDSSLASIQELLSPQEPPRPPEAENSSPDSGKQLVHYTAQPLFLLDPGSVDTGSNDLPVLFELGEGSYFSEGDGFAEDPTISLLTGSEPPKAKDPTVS
# ETV1, sequence (P50549 whole entry): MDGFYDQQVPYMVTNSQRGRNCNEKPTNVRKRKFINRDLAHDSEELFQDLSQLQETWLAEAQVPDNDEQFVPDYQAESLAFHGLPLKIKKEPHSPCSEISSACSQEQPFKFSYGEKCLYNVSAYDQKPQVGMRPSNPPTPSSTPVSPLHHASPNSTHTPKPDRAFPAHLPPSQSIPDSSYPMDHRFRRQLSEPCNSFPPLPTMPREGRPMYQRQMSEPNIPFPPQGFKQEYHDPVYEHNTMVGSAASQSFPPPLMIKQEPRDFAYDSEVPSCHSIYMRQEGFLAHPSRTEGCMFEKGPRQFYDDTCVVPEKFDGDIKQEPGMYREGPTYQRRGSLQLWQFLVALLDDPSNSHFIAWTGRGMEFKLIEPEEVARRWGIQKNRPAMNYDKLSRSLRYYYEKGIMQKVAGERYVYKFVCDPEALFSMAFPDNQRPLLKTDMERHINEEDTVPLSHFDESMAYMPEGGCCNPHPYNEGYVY
# ETV5, sequence (P41161 whole entry): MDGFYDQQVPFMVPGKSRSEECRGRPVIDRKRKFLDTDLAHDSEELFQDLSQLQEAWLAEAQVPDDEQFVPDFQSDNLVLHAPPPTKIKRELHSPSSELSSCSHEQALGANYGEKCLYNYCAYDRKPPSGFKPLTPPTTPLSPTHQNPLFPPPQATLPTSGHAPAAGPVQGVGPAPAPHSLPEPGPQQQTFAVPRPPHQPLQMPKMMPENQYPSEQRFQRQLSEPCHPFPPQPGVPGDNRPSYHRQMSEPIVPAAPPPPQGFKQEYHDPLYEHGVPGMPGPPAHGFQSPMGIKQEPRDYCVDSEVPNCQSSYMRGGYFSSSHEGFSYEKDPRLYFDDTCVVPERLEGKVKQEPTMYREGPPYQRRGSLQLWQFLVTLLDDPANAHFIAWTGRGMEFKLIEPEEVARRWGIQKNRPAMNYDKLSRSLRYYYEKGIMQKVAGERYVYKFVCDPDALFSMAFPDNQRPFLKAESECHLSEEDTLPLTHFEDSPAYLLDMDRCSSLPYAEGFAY
# CRX, sequence (O43186 whole entry): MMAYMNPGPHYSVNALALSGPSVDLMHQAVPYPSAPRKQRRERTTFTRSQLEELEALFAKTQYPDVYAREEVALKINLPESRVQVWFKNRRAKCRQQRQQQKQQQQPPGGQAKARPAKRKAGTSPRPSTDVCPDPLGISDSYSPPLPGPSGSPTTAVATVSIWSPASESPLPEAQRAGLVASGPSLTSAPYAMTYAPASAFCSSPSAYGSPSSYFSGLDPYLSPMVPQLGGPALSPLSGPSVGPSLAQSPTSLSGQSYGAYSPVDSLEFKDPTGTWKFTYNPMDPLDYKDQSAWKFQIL
# ETV6, sequence (P41212 whole entry): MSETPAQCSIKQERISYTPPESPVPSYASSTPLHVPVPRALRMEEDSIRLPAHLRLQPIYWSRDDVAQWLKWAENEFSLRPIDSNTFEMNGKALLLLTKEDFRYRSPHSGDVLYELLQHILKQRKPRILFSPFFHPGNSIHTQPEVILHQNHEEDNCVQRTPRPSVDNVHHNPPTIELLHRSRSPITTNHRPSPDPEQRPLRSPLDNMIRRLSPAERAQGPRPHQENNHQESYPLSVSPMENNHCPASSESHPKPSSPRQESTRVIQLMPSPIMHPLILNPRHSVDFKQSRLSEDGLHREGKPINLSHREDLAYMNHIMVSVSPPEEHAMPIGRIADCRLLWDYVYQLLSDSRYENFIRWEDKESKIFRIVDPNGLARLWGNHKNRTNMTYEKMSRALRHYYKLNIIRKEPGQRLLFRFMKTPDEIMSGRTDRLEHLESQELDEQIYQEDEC
# ELF4, sequence (Q99607 whole entry): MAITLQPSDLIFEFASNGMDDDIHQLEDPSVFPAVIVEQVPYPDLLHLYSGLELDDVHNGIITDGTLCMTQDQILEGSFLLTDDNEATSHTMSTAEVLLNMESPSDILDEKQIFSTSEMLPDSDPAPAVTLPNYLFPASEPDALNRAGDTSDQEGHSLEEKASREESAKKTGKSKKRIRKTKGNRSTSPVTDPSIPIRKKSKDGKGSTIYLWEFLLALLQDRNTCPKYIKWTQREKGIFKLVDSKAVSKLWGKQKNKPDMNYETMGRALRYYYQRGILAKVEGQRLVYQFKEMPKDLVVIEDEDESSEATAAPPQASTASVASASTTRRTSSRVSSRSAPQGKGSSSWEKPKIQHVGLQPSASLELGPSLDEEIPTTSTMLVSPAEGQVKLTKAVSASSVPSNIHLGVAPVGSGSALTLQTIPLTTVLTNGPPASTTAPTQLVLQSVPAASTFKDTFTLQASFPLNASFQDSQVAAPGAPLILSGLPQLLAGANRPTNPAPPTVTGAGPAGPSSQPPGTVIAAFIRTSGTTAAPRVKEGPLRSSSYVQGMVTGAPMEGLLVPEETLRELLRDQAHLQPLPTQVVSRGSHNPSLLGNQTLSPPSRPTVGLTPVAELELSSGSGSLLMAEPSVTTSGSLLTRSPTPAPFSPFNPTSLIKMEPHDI
sequence,measurement,setting,value
ATTTAT,binding signal,FEV,"1.34 fold enrichment (6-mer frequency, TF over GST control)"
same,binding signal,ETV5,"1.41 fold enrichment (6-mer frequency, TF over GST control)"
same,binding signal,HSF1,"1.68 fold enrichment (6-mer frequency, TF over GST control)"
same,binding signal,SPIC,"1.49 fold enrichment (6-mer frequency, TF over GST control)"
same,binding signal,ELF4,"1.35 fold enrichment (6-mer frequency, TF over GST control)"
same,binding signal,ELK4,"1.53 fold enrichment (6-mer frequency, TF over GST control)"
same,binding signal,ETV2,"1.44 fold enrichment (6-mer frequency, TF over GST control)"
same,binding signal,ELF3,"1.46 fold enrichment (6-mer frequency, TF over GST control)"
same,binding signal,CRX,"2.19 fold enrichment (6-mer frequency, TF over GST control)"
same,binding signal,ETV1,"1.43 fold enrichment (6-mer frequency, TF over GST control)"
same,binding signal,ERF,"1.51 fold enrichment (6-mer frequency, TF over GST control)"
same,binding signal,ETV3L,"1.54 fold enrichment (6-mer frequency, TF over GST control)"
same,binding signal,ETS2,"1.47 fold enrichment (6-mer frequency, TF over GST control)"
same,binding signal,SPDEF,"1.4 fold enrichment (6-mer frequency, TF over GST control)"
same,binding signal,ETV7,"1.48 fold enrichment (6-mer frequency, TF over GST control)"
same,binding signal,ELF5,"1.39 fold enrichment (6-mer frequency, TF over GST control)"
same,binding signal,ETV3,"1.41 fold enrichment (6-mer frequency, TF over GST control)"
same,binding signal,ETV6,"1.4 fold enrichment (6-mer frequency, TF over GST control)"
